Assay results: PubChem BioAssay
Records with an inconclusive call do not appear. Active and inactive are the calls of the source. Unless noted, the rule behind the calls is not given here.

Tests used:
[1] = yeast TOR pathway RPL19A-GFP modulators, primary screen, cell-based, S. cerevisiae, multiplex flow cytometry (AID 1862; in the data active = percent of DMSO control GFP below about 86%;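 note: lower values mimic rapamycin by blocking the RPL19A rise seen in DMSO cells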); settings: S. cerevisiae RPL19A-GFP strain, flow cytometry fluorescence, 3 h; at 10 µM; stronger effect = lower value
[2] = modulators of MEP2-GFP levels in yeast, primary screen, S. cerevisiae, multiplex flow cytometry (AID 1867;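 active = GFP response, as percent of the DMSO control, above the screen-wide mean plus 3 SD, about 139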;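 note: median GFP channel fluorescence of barcode-gated MEP2-GFP cells measured by flow cytometry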); settings: S. cerevisiae MEP2-GFP strain, 3 h, at 10 µM, stronger effect = higher value
[3] = modulators of CIT2-GFP expression in yeast, primary screen, S. cerevisiae, GFP fusion, multiplex flow cytometry (AID 1870;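 active = percent response above a set limit, the screen-wide mean plus 3 SD, cut at about 130% in these data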;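 note: barcoded CIT2-GFP strain pooled with four other GFP strains with rapamycin as positive control; median GFP fluorescence per well over plate mean of DMSO wells so 100% = DMSO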); settings: 3 h, at 10 µM, stronger effect = higher value
[4] = modulators of LAP4-GFP expression in yeast, primary screen, S. cerevisiae, multiplex flow cytometry (AID 1873;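 active = GFP signal, as percent of the solvent control, above the screen mean plus 3 SD, about 149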); settings: 3 h, at 10 µM, stronger effect = higher value
[5] = inhibitors of CD8+ T cell-vesicle binding, pilot screen, LFA-1/ICAM-1 modulator project, MLPCN validation set, flow cytometry (AID 2523;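 active = response below a set limit, under 55% cells CD8-positive and vesicle-bound, and CD8 cells' 90th-percentile brightness under 279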;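 for vesicle binding response: mean PE anti-B7-1 fluorescence of CD8+ cells relative to row control; 100% = QL9-loaded vesicles with DMSO vehicle in the same plate row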); settings: 2C mouse CD8+ T cells, at 7 µM, stronger effect = lower value; double positive events: measured here: CD8+/vesicle+ event percentage
[6] = biological target: Integrin beta-1 (Homo sapiens) + Integrin alpha-4 (Homo sapiens) (UniProt P13612+P05556); assay: inhibition of HUTS-21 binding to VLA-4, pilot screen, VLA-4 allosteric modulator project, U937 cells, HUTS-21 mAb, flow cytometry, validation set (AID 2674;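 active = inhibition above 50%, about 3 SD of the validation set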;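 note: antibody binding induced by the VLA-4 ligand LDV present at three times its Kd; 0% = LDV ligand with antibody and no compound and 100% = antibody without LDV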); settings: HUTS-21 LIBS mAb binding, at 6.7 µM, stronger effect = higher value
[7] = superoxide lowering in aged yeast cells, pilot screen, validation compound set (AID 2706;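 active = superoxide response below 65% of plate, a cut near 3 SD across the whole screen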;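 note: yeast exposed to compound for one week at 30 degrees C before staining; 100% = mean of all compound wells on the same plate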); settings: S. cerevisiae aging, superoxide DHE fluorescence; at 10 µM; stronger effect = lower value
[8] = biological target: Beta-adrenergic receptor kinase 1 (Homo sapiens) (UniProt P25098); assay: GRK2 binders displacing RNA aptamer, biochemical, validation, human GRK2, bead flow cytometry (AID 488806;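 active = aptamer binding inhibition above 30%, about 3 SD of noise from non-fluorescent compounds; inactive = inhibition at or below 30%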); settings: bead-bound GRK2, FAM-aptamer displacement, at 10 µM, stronger effect = higher value
[9] = biological target: AP-2 complex subunit beta (Homo sapiens) (UniProt P63010); assay: inhibitors of arrestin peptide binding to AP2, pilot screen, biochemical, validation set, GST-AP2 beads, flow cytometry (AID 504541;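 active = inhibition above 54%, about 3 SD of non-fluorescent compounds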;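 note: AP2 carries R879A mutation and is captured from E. coli lysate; bead-bound FITC arrestin peptide fluorescence measuring arrestin peptide binding to AP2; 0% = DMSO wells and 100% = excess unlabeled arrestin peptide control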); settings: FITC arrestin peptide, at 10 µM, stronger effect = higher value
[10] = yeast V-ATPase proton transport modulators, S. cerevisiae, pHLuorin, HTS validation (AID 504600; in the data active = response above about 15%;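 note: plate controls were DMSO for no effect and reference compound for full effect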); settings: S. cerevisiae pHLuorin cytosolic pH, at 10 µM, stronger effect = higher value
[11] = system: anti-desmoglein-3 scFv antibody binding to human DSG3; assay: inhibitors of anti-DSG3 scFv binding to DSG3, pilot screen, biochemical, validation compound set, bead-based, flow cytometry (AID 588368;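 active = binding below the plate cutoff, the plate median minus 3 SD, with a reading above zero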;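 note: signal is the median channel fluorescence of bead-bound GFP antibody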); settings: Protein G beads, DSG3-Fc, scFv-GFP binding, at 10 µM, stronger effect = lower value
[12] = system: Botulinum neurotoxin type F light chain protease (Clostridium botulinum); assay: Botulinum neurotoxin type F light chain protease inhibition, multiplex microsphere flow cytometry, validation set (AID 588459); settings: multiplex microsphere protease substrate cleavage assay, at 10 µM, stronger effect = higher value
[13] = biological target: Botulinum neurotoxin type A (Clostridium botulinum) (UniProt P0DPI0); assay: BoNT/A light chain protease inhibitors, biochemical, multiplex microsphere flow cytometry, validation set (AID 588460); settings: at 10 µM, stronger effect = higher value
[14] = biological target: Lethal factor (Bacillus anthracis) (UniProt P15917); assay: Lethal factor protease inhibitors, Bacillus anthracis, multiplex microsphere cleavage assay, validation set (AID 588461); settings: flow cytometry, at 10 µM, stronger effect = higher value
[15] = inhibitors of fungal efflux pumps CDR1, CDR2, MDR1, pilot screen, validation compound set, multiplex, phenotypic (AID 588506;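 active = efflux inhibition above 0.42, the validation set average plus 4 SD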;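 note: Nile Red retained in cells so higher fluorescence means more efflux inhibition; 0 = negative control wells and 1 = enniatin B 25 µM full block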); settings: S. cerevisiae pump-expressing triplex, Nile Red efflux flow cytometry; at 10 µM; stronger effect = higher value
[16] = biological target: ATP-binding cassette sub-family B member 6 (Homo sapiens) (UniProt Q9NP58); assay: ABCB6 transporter inhibitors, pilot screen, K562-ABCB6 cells, flow cytometry, validation set (AID 588550;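 active = inhibition above the screen-wide mean plus 3 SD, about 51%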;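 note: 0% = DMSO wells and 100% = benzethonium chloride 70 µM positive control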); settings: K562-ABCB6 porphyrin accumulation, 1 h, at 10 µM, stronger effect = higher value
[17] = promoters of myeloid differentiation in arrested cells, primary screen, cell-based, GFP/MAC1 double positive, flow cytometry, validation set (AID 588685;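 active = differentiation response of at least 50%, scaled between solvent and reference control, from cells with both markers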;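 note: compound exposure lasts four days before antibody staining and flow analysis; 0% = DMSO wells and 100% = 5 µM fulvestrant positive control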); settings: ER-HoxA9 marrow cells, stronger effect = higher value
[18] = RPL19A-GFP modulators, yeast TOR pathway, confirmation, cell-based, S. cerevisiae, flow cytometry, cherry picks, mother/daughter gates (AID 2270;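 active = GFP response below 50% of the DMSO control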); settings: S. cerevisiae RPL19A-GFP strain, 3 h, at 10 µM, stronger effect = lower value, 100 = same GFP as DMSO wells
[19] = LAP4-GFP expression modulators in yeast, confirmation, cell-based, cherry picks, flow cytometry, mother/daughter gates (AID 2271;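 active = GFP response above 150% of the DMSO control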;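 note: ratio of sample to DMSO plate mean so 100% equals DMSO level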); settings: S. cerevisiae LAP4-GFP strain, 3 h, at 10 µM, stronger effect = higher value
[20] = modulators of CIT2-GFP expression in yeast, confirmation, S. cerevisiae, GFP fusion, cherry picks, mother/daughter gates (AID 2274;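 active = GFP response above 150% of the DMSO level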); settings: S. cerevisiae CIT2-GFP strain, flow cytometry, 3 h, at 10 µM, stronger effect = higher value
[21] = measured here: daughter cell gate
[22] = measured here: mother cell gate
[23] = measured here: daughter cell gate response
[24] = measured here: mother cell gate response

Sequence of AP-2 complex subunit beta (Homo sapiens) (P63010 whole entry, looked up, one chain of several): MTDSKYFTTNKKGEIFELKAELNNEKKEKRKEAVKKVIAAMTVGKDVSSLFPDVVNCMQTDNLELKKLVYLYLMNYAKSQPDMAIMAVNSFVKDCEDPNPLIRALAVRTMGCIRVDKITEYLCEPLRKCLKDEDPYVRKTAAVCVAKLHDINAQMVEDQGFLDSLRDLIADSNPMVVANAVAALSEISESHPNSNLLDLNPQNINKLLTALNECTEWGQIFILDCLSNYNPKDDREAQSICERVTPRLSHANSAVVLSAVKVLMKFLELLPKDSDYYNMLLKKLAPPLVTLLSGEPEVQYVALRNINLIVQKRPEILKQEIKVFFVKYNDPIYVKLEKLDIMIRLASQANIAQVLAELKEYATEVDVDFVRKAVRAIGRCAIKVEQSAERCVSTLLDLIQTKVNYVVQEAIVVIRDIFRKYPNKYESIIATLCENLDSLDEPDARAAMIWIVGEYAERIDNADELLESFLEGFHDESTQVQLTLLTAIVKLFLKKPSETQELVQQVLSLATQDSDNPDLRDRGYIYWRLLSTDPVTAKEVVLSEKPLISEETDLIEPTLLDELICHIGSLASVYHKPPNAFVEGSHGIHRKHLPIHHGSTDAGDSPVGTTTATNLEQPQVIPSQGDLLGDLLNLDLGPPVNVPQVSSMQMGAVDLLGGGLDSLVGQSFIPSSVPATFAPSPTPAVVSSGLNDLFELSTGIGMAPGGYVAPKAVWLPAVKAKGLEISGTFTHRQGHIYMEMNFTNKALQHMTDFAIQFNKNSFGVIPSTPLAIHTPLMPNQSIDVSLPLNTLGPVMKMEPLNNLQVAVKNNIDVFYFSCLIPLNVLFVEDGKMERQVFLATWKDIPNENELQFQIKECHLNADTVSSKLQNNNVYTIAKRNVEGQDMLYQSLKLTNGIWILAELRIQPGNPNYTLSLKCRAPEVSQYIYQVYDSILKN
Sequence of Integrin beta-1 (Homo sapiens) + Integrin alpha-4 (Homo sapiens) (P05556 whole entry, looked up): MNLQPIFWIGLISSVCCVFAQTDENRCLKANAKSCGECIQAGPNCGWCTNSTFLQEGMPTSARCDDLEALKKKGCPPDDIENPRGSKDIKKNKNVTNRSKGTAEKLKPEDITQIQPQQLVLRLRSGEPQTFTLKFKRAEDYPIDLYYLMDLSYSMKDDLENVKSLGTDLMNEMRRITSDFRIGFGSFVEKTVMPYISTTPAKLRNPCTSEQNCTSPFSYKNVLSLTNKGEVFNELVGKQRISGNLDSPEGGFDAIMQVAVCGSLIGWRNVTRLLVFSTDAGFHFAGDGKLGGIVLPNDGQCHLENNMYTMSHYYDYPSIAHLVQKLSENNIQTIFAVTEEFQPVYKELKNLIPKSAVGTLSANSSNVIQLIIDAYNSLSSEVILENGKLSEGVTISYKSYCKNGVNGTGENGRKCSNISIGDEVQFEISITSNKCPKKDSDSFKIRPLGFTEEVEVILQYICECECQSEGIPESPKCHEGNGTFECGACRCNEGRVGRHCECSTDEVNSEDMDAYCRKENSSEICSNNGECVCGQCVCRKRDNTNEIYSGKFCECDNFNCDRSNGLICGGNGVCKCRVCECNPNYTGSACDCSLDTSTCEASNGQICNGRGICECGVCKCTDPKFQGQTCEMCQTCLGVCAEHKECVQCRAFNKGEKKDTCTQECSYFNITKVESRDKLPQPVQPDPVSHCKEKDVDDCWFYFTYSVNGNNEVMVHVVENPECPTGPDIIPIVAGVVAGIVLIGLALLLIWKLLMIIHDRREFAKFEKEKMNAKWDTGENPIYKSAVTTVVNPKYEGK
Sequence of Integrin beta-1 (Homo sapiens) + Integrin alpha-4 (Homo sapiens) (P13612 whole entry, looked up): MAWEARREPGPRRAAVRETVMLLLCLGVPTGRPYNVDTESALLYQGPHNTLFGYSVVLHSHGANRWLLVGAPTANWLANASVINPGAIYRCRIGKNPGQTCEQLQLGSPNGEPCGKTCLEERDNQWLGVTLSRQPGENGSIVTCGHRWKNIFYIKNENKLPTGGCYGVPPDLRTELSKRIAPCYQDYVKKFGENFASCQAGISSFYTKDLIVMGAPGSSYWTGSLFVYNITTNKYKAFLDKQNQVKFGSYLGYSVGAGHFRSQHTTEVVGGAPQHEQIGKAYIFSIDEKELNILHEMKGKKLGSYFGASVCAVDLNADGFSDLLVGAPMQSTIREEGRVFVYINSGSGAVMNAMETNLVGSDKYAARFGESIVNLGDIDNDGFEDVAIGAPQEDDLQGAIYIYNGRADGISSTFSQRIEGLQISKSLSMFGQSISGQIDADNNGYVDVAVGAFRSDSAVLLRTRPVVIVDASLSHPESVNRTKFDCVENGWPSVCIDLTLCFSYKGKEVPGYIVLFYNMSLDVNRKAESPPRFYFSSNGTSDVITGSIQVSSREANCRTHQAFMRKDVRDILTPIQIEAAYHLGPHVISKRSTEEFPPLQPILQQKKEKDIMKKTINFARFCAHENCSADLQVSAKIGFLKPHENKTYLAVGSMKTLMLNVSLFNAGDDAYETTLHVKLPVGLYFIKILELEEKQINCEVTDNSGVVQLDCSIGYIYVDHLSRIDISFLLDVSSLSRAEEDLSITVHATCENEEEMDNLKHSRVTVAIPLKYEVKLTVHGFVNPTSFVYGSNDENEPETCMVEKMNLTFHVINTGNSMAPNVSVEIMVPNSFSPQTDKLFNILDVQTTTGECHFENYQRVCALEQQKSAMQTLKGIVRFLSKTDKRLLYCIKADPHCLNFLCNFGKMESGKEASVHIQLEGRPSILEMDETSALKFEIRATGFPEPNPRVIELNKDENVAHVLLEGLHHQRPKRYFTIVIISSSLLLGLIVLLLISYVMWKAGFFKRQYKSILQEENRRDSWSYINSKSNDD
Sequence of Beta-adrenergic receptor kinase 1 (Homo sapiens) (P25098 whole entry, looked up): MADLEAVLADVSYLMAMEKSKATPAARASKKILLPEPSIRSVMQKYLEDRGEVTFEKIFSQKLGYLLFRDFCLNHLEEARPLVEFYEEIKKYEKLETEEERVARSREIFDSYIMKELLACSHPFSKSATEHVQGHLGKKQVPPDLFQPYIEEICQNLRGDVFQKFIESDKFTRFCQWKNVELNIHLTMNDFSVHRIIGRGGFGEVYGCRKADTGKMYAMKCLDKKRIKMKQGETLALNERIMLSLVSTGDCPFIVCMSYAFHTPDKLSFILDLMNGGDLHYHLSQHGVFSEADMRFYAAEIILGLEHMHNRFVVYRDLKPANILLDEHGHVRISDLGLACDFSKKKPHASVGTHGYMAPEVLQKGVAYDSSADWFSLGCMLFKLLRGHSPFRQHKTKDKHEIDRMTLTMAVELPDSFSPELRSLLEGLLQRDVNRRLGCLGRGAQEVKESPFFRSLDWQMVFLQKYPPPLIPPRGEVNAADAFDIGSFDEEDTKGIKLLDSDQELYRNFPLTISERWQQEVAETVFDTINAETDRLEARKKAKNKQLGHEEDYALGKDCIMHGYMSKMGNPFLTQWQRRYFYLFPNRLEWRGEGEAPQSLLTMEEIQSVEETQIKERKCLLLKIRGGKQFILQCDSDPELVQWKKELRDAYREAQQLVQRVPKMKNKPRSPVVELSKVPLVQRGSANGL
Sequence of ATP-binding cassette sub-family B member 6 (Homo sapiens) (Q9NP58 whole entry, looked up): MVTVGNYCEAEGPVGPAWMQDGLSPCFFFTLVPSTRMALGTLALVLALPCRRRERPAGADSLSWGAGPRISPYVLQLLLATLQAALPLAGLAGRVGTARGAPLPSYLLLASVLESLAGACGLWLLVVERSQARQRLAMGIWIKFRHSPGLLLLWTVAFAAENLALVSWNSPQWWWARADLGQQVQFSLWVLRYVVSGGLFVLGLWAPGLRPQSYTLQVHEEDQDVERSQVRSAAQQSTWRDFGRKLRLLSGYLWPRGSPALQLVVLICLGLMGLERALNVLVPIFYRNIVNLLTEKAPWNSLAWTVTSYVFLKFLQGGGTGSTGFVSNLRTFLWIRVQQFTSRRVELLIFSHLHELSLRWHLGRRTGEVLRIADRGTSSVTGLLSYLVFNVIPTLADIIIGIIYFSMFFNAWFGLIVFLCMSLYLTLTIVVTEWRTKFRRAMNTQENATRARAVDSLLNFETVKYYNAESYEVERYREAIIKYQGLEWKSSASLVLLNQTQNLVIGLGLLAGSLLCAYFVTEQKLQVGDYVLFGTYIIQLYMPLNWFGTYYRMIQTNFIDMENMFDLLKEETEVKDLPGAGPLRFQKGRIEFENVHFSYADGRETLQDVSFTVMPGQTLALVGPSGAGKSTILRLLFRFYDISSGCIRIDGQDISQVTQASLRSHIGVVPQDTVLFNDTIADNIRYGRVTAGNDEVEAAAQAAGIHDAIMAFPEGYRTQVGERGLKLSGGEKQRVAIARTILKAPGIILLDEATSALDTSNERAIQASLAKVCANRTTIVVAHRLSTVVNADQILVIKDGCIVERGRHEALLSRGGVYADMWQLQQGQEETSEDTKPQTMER

CC(C)[C@@]1(NC(=O)[C@@H]2C[C@@H]3c4cccc5[nH]cc(c45)C[C@H]3N(C)C2)O[C@@]2(O)[C@@H]3CCCN3C(=O)[C@H](Cc3ccccc3)N2C1=O
percent of DMSO control GFP [1]: 88.4% (inactive) | GFP response vs DMSO [2]: 132% (inactive) | percent response of DMSO control [3]: 112% (inactive) | GFP response vs DMSO [4]: 84.2% (inactive) | double positive events [5]: 74.1% | vesicle binding response [5]: 240% (inactive) | inhibition [6]: -14.9% (inactive) | superoxide response (% of plate) [7]: 98.1% (inactive) | aptamer binding inhibition [8]: -3% (inactive) | inhibition [9]: 0.81% (inactive) | response [10]: 1.06% (inactive) | binding (% of control) [11]: 114% (inactive) | inhibition [12]: -9.2% (inactive) | inhibition [13]: -1.6% (inactive) | inhibition [14]: -32% (inactive) | efflux inhibition (fraction of control) [15]: 0.37 (inactive) | inhibition [16]: 9% (inactive) | differentiation response [17]: 4.09% (inactive)

CCOC(=O)c1cncn1C(C)c1ccccc1 (centres undefined)
percent of DMSO control GFP [1]: 104% (inactive) | percent response of DMSO control [3]: 106% (inactive) | GFP response vs DMSO [4]: 80.2% (inactive) | double positive events [5]: 60% | vesicle binding response [5]: 404% (inactive) | inhibition [6]: 7.85% (inactive) | superoxide response (% of plate) [7]: 97% (inactive) | aptamer binding inhibition [8]: 4% (inactive) | inhibition [9]: -10.9% (inactive) | response [10]: 2.71% (inactive) | binding (% of control) [11]: 101% (inactive) | efflux inhibition (fraction of control) [15]: 0.27 (inactive) | inhibition [16]: 12% (inactive) | differentiation response [17]: 2.2% (inactive)

Cc1cccn2c(NCC3CCCO3)c(C(C)C)nc12 (centres undefined)
GFP response vs DMSO [18]: 99.1% (inactive) | GFP response vs DMSO [18, 21]: 100% | GFP response vs DMSO [18, 22]: 100% | GFP response relative to DMSO [19]: 97.7% (inactive) | GFP response relative to DMSO [19, 23]: 96.5% | GFP response relative to DMSO [19, 24]: 96.5% | GFP response, % of DMSO [20]: 106% (inactive) | GFP response, % of DMSO [20, 21]: 106% | GFP response, % of DMSO [20, 22]: 105%

CCOC(=O)C(C)Oc1cc(C)cc2oc(=O)c3c(c12)CCCC3 (centres undefined)
percent of DMSO control GFP [1]: 95.2% (inactive) | GFP response vs DMSO [2]: 116% (inactive) | percent response of DMSO control [3]: 104% (inactive) | GFP response vs DMSO [4]: 74.8% (inactive) | double positive events [5]: 81.8% | inhibition [6]: 0.64% (inactive) | superoxide response (% of plate) [7]: 103% (inactive) | aptamer binding inhibition [8]: 5% (inactive) | inhibition [9]: -3.6% (inactive) | response [10]: -8.97% (inactive) | binding (% of control) [11]: 97.6% (inactive) | inhibition [12]: -0.4% (inactive) | inhibition [13]: -1.5% (inactive) | inhibition [14]: 0.6% (inactive) | efflux inhibition (fraction of control) [15]: -0.46 (inactive) | inhibition [16]: 12% (inactive) | differentiation response [17]: -9.01% (inactive)

O=c1[nH]c(=S)n(-c2ccccc2)c(O)c1/C=N/N1CCOCC1
GFP response vs DMSO [18]: 102% (inactive) | GFP response vs DMSO [18, 21]: 103% | GFP response vs DMSO [18, 22]: 102% | GFP response relative to DMSO [19]: 95.7% (inactive) | GFP response relative to DMSO [19, 23]: 97.5% | GFP response relative to DMSO [19, 24]: 96.2% | GFP response, % of DMSO [20]: 100% (inactive) | GFP response, % of DMSO [20, 21]: 103% | GFP response, % of DMSO [20, 22]: 99.3%

O=C1NC(=O)C(=Cc2ccc(Sc3ccccc3)o2)C(=O)N1
GFP response vs DMSO [18]: 103% (inactive) | GFP response vs DMSO [18, 21]: 93.1% | GFP response vs DMSO [18, 22]: 89.2% | GFP response relative to DMSO [19]: 140% (inactive) | GFP response relative to DMSO [19, 23]: 107% | GFP response relative to DMSO [19, 24]: 148% | GFP response, % of DMSO [20]: 91.2% (inactive) | GFP response, % of DMSO [20, 22]: 77.2%

O=C1NC(=O)N(c2ccccc2)C(=O)/C1=C/c1ccc(Sc2ccccc2)o1
GFP response vs DMSO [18]: 99.7% (inactive) | GFP response vs DMSO [18, 21]: 98.5% | GFP response vs DMSO [18, 22]: 95.2% | GFP response relative to DMSO [19]: 177% (active) | GFP response relative to DMSO [19, 23]: 135% | GFP response relative to DMSO [19, 24]: 170% | GFP response, % of DMSO [20]: 89.2% (inactive) | GFP response, % of DMSO [20, 21]: 98.3% | GFP response, % of DMSO [20, 22]: 79.3%
